# ± gives the standard deviation.
# T1: HaloTag-ATRX ADD domain (163-292)
# T1 chain: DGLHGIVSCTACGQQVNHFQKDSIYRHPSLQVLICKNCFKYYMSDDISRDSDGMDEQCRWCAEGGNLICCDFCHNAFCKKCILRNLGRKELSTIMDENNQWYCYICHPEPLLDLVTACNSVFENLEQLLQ
# Legend:
# Test in all cases: peptide microarray binding signal (635 nm), min-max normalized on array (fraction of array maximum); higher = stronger binding
# [1] = target: T1, HaloTag-ATRX ADD domain (163-292)
# Method in brief: (§1)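 Arrays carried histone 13-mer peptide–cellulose conjugates printed in triplicate on nitrocellulose alongside a Cy3 tracer. After overnight blocking at 4°C, they were incubated for 1 h at 4°C with biotin-labelled HaloTag reader fusions (10 nM to 1 μM) plus streptavidin-Alexa Fluor 647, or with rabbit histone antibodies (1:10,000 to 1:2,000) plus anti-rabbit Alexa 647. Scanning on an Axon GenePix 4000B used 635 nm for signal and 532 nm for misprints. The binding signal reported is each triplicate's mean spot intensity after per-library min-max scaling.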
# [2] = target: HaloTag-ING2 PHD (mouse Ing2 200-280)
# Method in brief: as §1
# [3] = target: anti-H3K4me3 antibody ab8580
# Method in brief: as §1
# [4] = target: anti-H3K9me3 antibody ab8898
# Method in brief: as §1
# [5] = peptide region: H3 73-85, peptide modifications: H3T80ph, binder concentration: 1:2,000 dilution
# [6] = peptide region: H3 73-85, peptide modifications: H3T80ph, binder concentration: 1:10,000 dilution
# [7] = peptide region: H3 112-124, peptide modifications: H3K115ac, binder concentration: 1:2,000 dilution
# [8] = peptide region: H3 112-124, peptide modifications: H3K115ac, binder concentration: 1:10,000 dilution
# [9] = peptide region: H3 112-124, peptide modifications: H3K115me1 H3K122me3, binder concentration: 1:2,000 dilution
# [10] = peptide region: H3 112-124, peptide modifications: H3K115me1 H3K122me3, binder concentration: 1:10,000 dilution
# [11] = peptide region: H3 112-124, peptide modifications: H3K115me1, binder concentration: 1:2,000 dilution
# [12] = peptide region: H3 112-124, peptide modifications: H3K115me1, binder concentration: 1:10,000 dilution
# [13] = peptide region: H3 112-124, peptide modifications: H3K115ac H3R116me1, binder concentration: 1:2,000 dilution
# [14] = peptide region: H3 112-124, peptide modifications: H3K115ac H3R116me1, binder concentration: 1:10,000 dilution
binder,measurement,setting,value
EIAQDFKTDLRFQ [H3 73-85 E I A Q D F K Tph D L R F Q],peptide microarray binding signal,"[1]; peptide region: H3 73-85, peptide modifications: H3T80ph, binder concentration: 50 nM",0.00129 ± 3.8e-05
same,peptide microarray binding signal,"[1]; peptide region: H3 73-85, peptide modifications: H3T80ph, binder concentration: 500 nM",0.00386 ± 0.00022
same,peptide microarray binding signal,"[2]; peptide region: H3 73-85, peptide modifications: H3T80ph, binder concentration: 10 nM",0.00406 ± 0.00014
same,peptide microarray binding signal,"[2]; peptide region: H3 73-85, peptide modifications: H3T80ph, binder concentration: 100 nM",0.000921
same,peptide microarray binding signal,[3]; [5],0.000547 ± 3.5e-05
same,peptide microarray binding signal,[3]; [6],0.000685 ± 7.2e-06
same,peptide microarray binding signal,[4]; [5],0.00186 ± 2e-05
same,peptide microarray binding signal,[4]; [6],0.00127 ± 4.6e-05
IHAKRVTIMPKDI [H3 112-124 I H A Kac R V T I M P K D I],peptide microarray binding signal,"[1]; peptide region: H3 112-124, peptide modifications: H3K115ac, binder concentration: 50 nM",0.0131 ± 0.00019
same,peptide microarray binding signal,"[1]; peptide region: H3 112-124, peptide modifications: H3K115ac, binder concentration: 500 nM",0.0422 ± 0.0053
same,peptide microarray binding signal,"[2]; peptide region: H3 112-124, peptide modifications: H3K115ac, binder concentration: 10 nM",0.0158 ± 0.0028
same,peptide microarray binding signal,"[2]; peptide region: H3 112-124, peptide modifications: H3K115ac, binder concentration: 100 nM",0.0152 ± 0.00051
same,peptide microarray binding signal,[3]; [7],0.00323 ± 0.00038
same,peptide microarray binding signal,[3]; [8],0.00228 ± 0.00013
same,peptide microarray binding signal,[4]; [7],0.00832 ± 0.00014
same,peptide microarray binding signal,[4]; [8],0.00329 ± 0.00029
IHAKRVTIMPKDI [H3 112-124 I H A Kme R V T I M P Kme3 D I],peptide microarray binding signal,"[1]; peptide region: H3 112-124, peptide modifications: H3K115me1 H3K122me3, binder concentration: 50 nM",0.00583 ± 0.00011
same,peptide microarray binding signal,"[1]; peptide region: H3 112-124, peptide modifications: H3K115me1 H3K122me3, binder concentration: 500 nM",0.0149 ± 0.00053
same,peptide microarray binding signal,"[2]; peptide region: H3 112-124, peptide modifications: H3K115me1 H3K122me3, binder concentration: 10 nM",0.0251 ± 0.0019
same,peptide microarray binding signal,"[2]; peptide region: H3 112-124, peptide modifications: H3K115me1 H3K122me3, binder concentration: 100 nM",0.0482 ± 0.004
same,peptide microarray binding signal,[3]; [9],0.00627 ± 0.0014
same,peptide microarray binding signal,[3]; [10],0.00548 ± 0.00038
same,peptide microarray binding signal,[4]; [9],0.0268 ± 0.0058
same,peptide microarray binding signal,[4]; [10],0.0121 ± 0.00038
IHAKRVTIMPKDI [H3 112-124 I H A Kme R V T I M P K D I],peptide microarray binding signal,"[1]; peptide region: H3 112-124, peptide modifications: H3K115me1, binder concentration: 50 nM",0.00774 ± 0.00015
same,peptide microarray binding signal,"[1]; peptide region: H3 112-124, peptide modifications: H3K115me1, binder concentration: 500 nM",0.0198 ± 0.0023
same,peptide microarray binding signal,"[2]; peptide region: H3 112-124, peptide modifications: H3K115me1, binder concentration: 10 nM",0.00668 ± 0.00016
same,peptide microarray binding signal,"[2]; peptide region: H3 112-124, peptide modifications: H3K115me1, binder concentration: 100 nM",0.0314 ± 0.0099
same,peptide microarray binding signal,[3]; [11],0.00168 ± 0.00023
same,peptide microarray binding signal,[3]; [12],0.001997 ± 1.8e-05
same,peptide microarray binding signal,[4]; [11],0.0034 ± 0.00038
same,peptide microarray binding signal,[4]; [12],0.00236 ± 0.00015
IHAKRVTIMPKDI [H3 112-124 I H A Kac Rme V T I M P K D I],peptide microarray binding signal,"[1]; peptide region: H3 112-124, peptide modifications: H3K115ac H3R116me1, binder concentration: 50 nM",0.0108 ± 0.00025
same,peptide microarray binding signal,"[1]; peptide region: H3 112-124, peptide modifications: H3K115ac H3R116me1, binder concentration: 500 nM",0.0193 ± 0.00083
same,peptide microarray binding signal,"[2]; peptide region: H3 112-124, peptide modifications: H3K115ac H3R116me1, binder concentration: 10 nM",0.0322 ± 0.0019
same,peptide microarray binding signal,"[2]; peptide region: H3 112-124, peptide modifications: H3K115ac H3R116me1, binder concentration: 100 nM",0.0449 ± 0.0042
same,peptide microarray binding signal,[3]; [13],0.00519 ± 0.0005
same,peptide microarray binding signal,[3]; [14],0.00542 ± 0.00027
same,peptide microarray binding signal,[4]; [13],0.00293 ± 0.00034
same,peptide microarray binding signal,[4]; [14],0.00254 ± 3.9e-05
